In PMC11006913:

Key:
Test in all cases: PBM; 200 nM protein, PBS
Conditions in all cases: dsDNA, one strand shown
HOXB9 [1] = target: HOXB9 (Homo sapiens, UniProt P17482 171-250, T197M)
HOXC9 [2] = target: HOXC9 (Homo sapiens, UniProt P31274 178-260, K195R)
HOXC10 [3] = target: HOXC10 (Homo sapiens, UniProt Q9NYD6 254-340)
HOXB9 [4] = target: HOXB9 (Homo sapiens, UniProt P17482 171-250)
HOXC9 [5] = target: HOXC9 (Homo sapiens, UniProt P31274 178-260)
HOXD13 [6] = target: HOXD13 (Homo sapiens, UniProt P35453 263-343, T313R)
HOXC9 [7] = target: HOXC9 (Homo sapiens, UniProt P31274 178-260, R193K)
HOXD13 [8] = target: HOXD13 (Homo sapiens, UniProt P35453 263-343)
HOXC10 [9] = target: HOXC10 (Homo sapiens, UniProt Q9NYD6 254-340, K271E)
HOXD13 [10] = target: HOXD13 (Homo sapiens, UniProt P35453 263-343, T313A)
HOXB9 [11] = target: HOXB9 (Homo sapiens, UniProt P17482 171-250, R186Q)
HOXC9 [12] = target: HOXC9 (Homo sapiens, UniProt P31274 178-260, R222W)
HOXA2 [13] = target: HOXA2 (Homo sapiens, UniProt O43364 129-215, R185T)
HOXA2 [14] = target: HOXA2 (Homo sapiens, UniProt O43364 129-215, R185K)
HOXA2 [15] = target: HOXA2 (Homo sapiens, UniProt O43364 129-215, Y150S)
HOXA2 [16] = target: HOXA2 (Homo sapiens, UniProt O43364 129-215)
ALX4 [17] = target: ALX4 (Homo sapiens, UniProt Q9H161 200-286)
ALX4 [18] = target: ALX4 (Homo sapiens, UniProt Q9H161 200-286, Q225E)
ALX3 [19] = target: ALX3 (Homo sapiens, UniProt O95076 139-225, N203Q)
ALX3 [20] = target: ALX3 (Homo sapiens, UniProt O95076 139-225)
ALX3 (Homo sapiens, UniProt O95076 139-225), sequence (O95076 139-225): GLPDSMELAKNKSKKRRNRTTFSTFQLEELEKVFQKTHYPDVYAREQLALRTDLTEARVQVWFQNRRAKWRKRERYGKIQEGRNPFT

HOXB9 (Homo sapiens, UniProt P17482 171-250), sequence (P17482 171-250): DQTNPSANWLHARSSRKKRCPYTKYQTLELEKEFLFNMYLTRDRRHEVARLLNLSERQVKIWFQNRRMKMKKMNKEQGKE
HOXB9 (Homo sapiens, UniProt P17482 171-250, R186Q), sequence (P17482 171-250 R186Q): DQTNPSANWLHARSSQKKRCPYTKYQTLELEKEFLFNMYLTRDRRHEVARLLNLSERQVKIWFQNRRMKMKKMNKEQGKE
HOXD13 (Homo sapiens, UniProt P35453 263-343), sequence (P35453 263-343): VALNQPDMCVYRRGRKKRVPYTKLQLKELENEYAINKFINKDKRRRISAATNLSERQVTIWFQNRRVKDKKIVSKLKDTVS
HOXC9 (Homo sapiens, UniProt P31274 178-260), sequence (P31274 178-260): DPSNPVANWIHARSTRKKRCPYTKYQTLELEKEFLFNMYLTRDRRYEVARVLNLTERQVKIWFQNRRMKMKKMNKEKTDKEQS
HOXB9 (Homo sapiens, UniProt P17482 171-250, T197M), sequence (P17482 171-250 T197M): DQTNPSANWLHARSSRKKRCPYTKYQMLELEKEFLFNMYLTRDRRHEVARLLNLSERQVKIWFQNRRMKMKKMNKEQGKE
HOXC9 (Homo sapiens, UniProt P31274 178-260, R222W), sequence (P31274 178-260 R222W): as the sequence (P31274 178-260) above, with R45W counted along it
HOXC10 (Homo sapiens, UniProt Q9NYD6 254-340), sequence (Q9NYD6 254-340): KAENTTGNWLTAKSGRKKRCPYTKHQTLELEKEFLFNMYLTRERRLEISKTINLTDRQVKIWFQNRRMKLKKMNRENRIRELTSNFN
HOXC9 (Homo sapiens, UniProt P31274 178-260, K195R), sequence (P31274 178-260 K195R): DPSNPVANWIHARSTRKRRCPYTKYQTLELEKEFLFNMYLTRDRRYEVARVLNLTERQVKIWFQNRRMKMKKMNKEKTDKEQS
HOXC9 (Homo sapiens, UniProt P31274 178-260, R193K), sequence (P31274 178-260 R193K): as the sequence (P31274 178-260) above, with R16K counted along it
HOXD13 (Homo sapiens, UniProt P35453 263-343, T313A), sequence (P35453 263-343 T313A): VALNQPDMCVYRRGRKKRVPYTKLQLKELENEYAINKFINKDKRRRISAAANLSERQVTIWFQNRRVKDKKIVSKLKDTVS
HOXD13 (Homo sapiens, UniProt P35453 263-343, T313R), sequence (P35453 263-343 T313R): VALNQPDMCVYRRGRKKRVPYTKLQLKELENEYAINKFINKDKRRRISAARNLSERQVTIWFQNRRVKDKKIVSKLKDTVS
HOXC10 (Homo sapiens, UniProt Q9NYD6 254-340, K271E), sequence (Q9NYD6 254-340 K271E): as the sequence (Q9NYD6 254-340) above, with K18E counted along it
ALX3 (Homo sapiens, UniProt O95076 139-225, N203Q), sequence (O95076 139-225 N203Q): as the sequence (O95076 139-225) above, with N65Q counted along it
HOXA2 (Homo sapiens, UniProt O43364 129-215, Y150S), sequence (O43364 129-215 Y150S): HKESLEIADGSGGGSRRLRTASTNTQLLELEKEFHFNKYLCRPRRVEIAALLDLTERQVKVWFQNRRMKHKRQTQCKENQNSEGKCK
HOXA2 (Homo sapiens, UniProt O43364 129-215), sequence (O43364 129-215): as the sequence (O43364 129-215 Y150S) above, with S22Y counted along it
HOXA2 (Homo sapiens, UniProt O43364 129-215, R185K), sequence (O43364 129-215 R185K): as the sequence (O43364 129-215 Y150S) above, with S22Y, R57K counted along it
HOXA2 (Homo sapiens, UniProt O43364 129-215, R185T), sequence (O43364 129-215 R185T): as the sequence (O43364 129-215 Y150S) above, with S22Y, R57T counted along it
ALX4 (Homo sapiens, UniProt Q9H161 200-286), sequence (Q9H161 200-286): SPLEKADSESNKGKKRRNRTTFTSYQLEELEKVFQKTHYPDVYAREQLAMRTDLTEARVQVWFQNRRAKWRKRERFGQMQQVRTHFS
ALX4 (Homo sapiens, UniProt Q9H161 200-286, Q225E), sequence (Q9H161 200-286 Q225E): as the sequence (Q9H161 200-286) above, with Q26E counted along it

| Sequence | binding signal (HOXB9 [1]) | binding signal (HOXC9 [2]) | binding signal (HOXC10 [3]) | binding signal (HOXB9 [4]) | binding signal (HOXC9 [5]) | binding signal (HOXD13 [6]) | binding signal (HOXC9 [7]) | binding signal (HOXD13 [8]) | binding signal (HOXC10 [9]) | binding signal (HOXD13 [10]) | binding signal (HOXB9 [11]) | binding signal (HOXC9 [12]) | binding signal (HOXA2 [13]) | binding signal (HOXA2 [14]) | binding signal (HOXA2 [15]) | binding signal (HOXA2 [16]) | binding signal (ALX4 [17]) | binding signal (ALX4 [18]) | binding signal (ALX3 [19]) | binding signal (ALX3 [20]) |
| --- | --- | --- | --- | --- | --- | --- | --- | --- | --- | --- | --- | --- | --- | --- | --- | --- | --- | --- | --- | --- |
| GTCATAAA | 9.98 upbm affinity estimate (log intensity, higher = more binding, comparable within an allelic series) | 13.1 upbm affinity estimate (log intensity, higher = more binding, comparable within an allelic series) | 12.9 upbm affinity estimate (log intensity, higher = more binding, comparable within an allelic series) | 12.5 upbm affinity estimate (log intensity, higher = more binding, comparable within an allelic series) | 13.1 upbm affinity estimate (log intensity, higher = more binding, comparable within an allelic series) | 10.9 upbm affinity estimate (log intensity, higher = more binding, comparable within an allelic series) | 13.1 upbm affinity estimate (log intensity, higher = more binding, comparable within an allelic series) | 12.1 upbm affinity estimate (log intensity, higher = more binding, comparable within an allelic series) | 12.4 upbm affinity estimate (log intensity, higher = more binding, comparable within an allelic series) | 11.8 upbm affinity estimate (log intensity, higher = more binding, comparable within an allelic series) | 12.2 upbm affinity estimate (log intensity, higher = more binding, comparable within an allelic series) | 11.2 upbm affinity estimate (log intensity, higher = more binding, comparable within an allelic series) | – | – | – | – | – | – | – | – |
| CATTAAAC | 9.93 upbm affinity estimate (log intensity, higher = more binding, comparable within an allelic series) | 12.5 upbm affinity estimate (log intensity, higher = more binding, comparable within an allelic series) | 12.2 upbm affinity estimate (log intensity, higher = more binding, comparable within an allelic series) | 11.8 upbm affinity estimate (log intensity, higher = more binding, comparable within an allelic series) | 12.6 upbm affinity estimate (log intensity, higher = more binding, comparable within an allelic series) | – | 12.6 upbm affinity estimate (log intensity, higher = more binding, comparable within an allelic series) | – | 11.9 upbm affinity estimate (log intensity, higher = more binding, comparable within an allelic series) | – | 11.6 upbm affinity estimate (log intensity, higher = more binding, comparable within an allelic series) | 10.9 upbm affinity estimate (log intensity, higher = more binding, comparable within an allelic series) | – | – | – | – | – | – | – | – |
| CGCCACCG | 8.56 upbm affinity estimate (log intensity, higher = more binding, comparable within an allelic series) | 9.67 upbm affinity estimate (log intensity, higher = more binding, comparable within an allelic series) | – | 8.3 upbm affinity estimate (log intensity, higher = more binding, comparable within an allelic series) | 9.81 upbm affinity estimate (log intensity, higher = more binding, comparable within an allelic series) | 9.57 upbm affinity estimate (log intensity, higher = more binding, comparable within an allelic series) | 9.64 upbm affinity estimate (log intensity, higher = more binding, comparable within an allelic series) | 9.56 upbm affinity estimate (log intensity, higher = more binding, comparable within an allelic series) | – | 9.65 upbm affinity estimate (log intensity, higher = more binding, comparable within an allelic series) | 8.46 upbm affinity estimate (log intensity, higher = more binding, comparable within an allelic series) | 9.73 upbm affinity estimate (log intensity, higher = more binding, comparable within an allelic series) | 7.25 upbm affinity estimate (log intensity, higher = more binding, comparable within an allelic series) | 10.5 upbm affinity estimate (log intensity, higher = more binding, comparable within an allelic series) | 10.7 upbm affinity estimate (log intensity, higher = more binding, comparable within an allelic series) | 7.41 upbm affinity estimate (log intensity, higher = more binding, comparable within an allelic series) | – | – | – | – |
| CCTTGCAG | 8.52 upbm affinity estimate (log intensity, higher = more binding, comparable within an allelic series) | 9.62 upbm affinity estimate (log intensity, higher = more binding, comparable within an allelic series) | – | 8.41 upbm affinity estimate (log intensity, higher = more binding, comparable within an allelic series) | 9.66 upbm affinity estimate (log intensity, higher = more binding, comparable within an allelic series) | – | 9.67 upbm affinity estimate (log intensity, higher = more binding, comparable within an allelic series) | – | – | – | 8.42 upbm affinity estimate (log intensity, higher = more binding, comparable within an allelic series) | 9.74 upbm affinity estimate (log intensity, higher = more binding, comparable within an allelic series) | – | – | – | – | 7.87 upbm affinity estimate (log intensity, higher = more binding, comparable within an allelic series) | 8.04 upbm affinity estimate (log intensity, higher = more binding, comparable within an allelic series) | – | – |
| GCCATAAA | 9.72 upbm affinity estimate (log intensity, higher = more binding, comparable within an allelic series) | 12.7 upbm affinity estimate (log intensity, higher = more binding, comparable within an allelic series) | 12.4 upbm affinity estimate (log intensity, higher = more binding, comparable within an allelic series) | 12.2 upbm affinity estimate (log intensity, higher = more binding, comparable within an allelic series) | 12.9 upbm affinity estimate (log intensity, higher = more binding, comparable within an allelic series) | 10.7 upbm affinity estimate (log intensity, higher = more binding, comparable within an allelic series) | 12.9 upbm affinity estimate (log intensity, higher = more binding, comparable within an allelic series) | 11.9 upbm affinity estimate (log intensity, higher = more binding, comparable within an allelic series) | 11.8 upbm affinity estimate (log intensity, higher = more binding, comparable within an allelic series) | 11.7 upbm affinity estimate (log intensity, higher = more binding, comparable within an allelic series) | 11.9 upbm affinity estimate (log intensity, higher = more binding, comparable within an allelic series) | 10.9 upbm affinity estimate (log intensity, higher = more binding, comparable within an allelic series) | – | – | – | – | – | – | – | – |
| CCATAAAA | 10 upbm affinity estimate (log intensity, higher = more binding, comparable within an allelic series) | 13.3 upbm affinity estimate (log intensity, higher = more binding, comparable within an allelic series) | 13 upbm affinity estimate (log intensity, higher = more binding, comparable within an allelic series) | 12.8 upbm affinity estimate (log intensity, higher = more binding, comparable within an allelic series) | 13.4 upbm affinity estimate (log intensity, higher = more binding, comparable within an allelic series) | 11 upbm affinity estimate (log intensity, higher = more binding, comparable within an allelic series) | 13.3 upbm affinity estimate (log intensity, higher = more binding, comparable within an allelic series) | 12.3 upbm affinity estimate (log intensity, higher = more binding, comparable within an allelic series) | 12.5 upbm affinity estimate (log intensity, higher = more binding, comparable within an allelic series) | 12 upbm affinity estimate (log intensity, higher = more binding, comparable within an allelic series) | 12.5 upbm affinity estimate (log intensity, higher = more binding, comparable within an allelic series) | 11.6 upbm affinity estimate (log intensity, higher = more binding, comparable within an allelic series) | – | – | – | – | – | – | 8.22 upbm affinity estimate (log intensity, higher = more binding, comparable within an allelic series) | 8.99 upbm affinity estimate (log intensity, higher = more binding, comparable within an allelic series) |
